# Among all 69,000 compounds or so, about 1,000 (1.4%) showed an effect of 50% or more. This is one part of a sample in which strong results are shown more often than they occur.
# System: Leishmania donovani
# Experiment: Leishmania intramacrophage assay
# Type: functional, organism-based
# Design: scale not given: in the data most compounds retested in dose-response had high values
smiles,measurement,setting,value
N#Cc1c2n(c3c(=O)[nH]cnc13)CCCCC2,Percent Effect,"30.3 µM, […]",19.13%
Cc1ccccc1CNCc1cc(Cl)ccc1O,Percent Effect,"30.3 µM, […]",-18.5%
Cc1ccc(C)c(NCc2nc3n(n2)CCCCC3)c1,Percent Effect,"30.3 µM, […]",-6.245%
CSc1cccc(CN(C)C(=O)c2ccc(C3CCCNC3)cc2)c1 (centres undefined),Percent Effect,"30.3 µM, […]",52.27%
CN(Cc1ccc2c(c1)OCO2)C(=O)c1ccc(C2CCCNC2)cc1 (centres undefined),Percent Effect,"30.3 µM, […]",4.185%
CSc1cccc(CN(C)C(=O)c2cccc(C3CCCNC3)c2)c1 (centres undefined),Percent Effect,"30.3 µM, […]",27.95%
CC(C)NC(=O)c1noc2c1CN(Cc1cnn(C)c1)CC2,Percent Effect,"30.3 µM, […]",0.4989%
Cc1noc(C)c1C(=O)NCc1ccc(N2CCCCCC2)nc1,Percent Effect,30 µM,36.14%
CCc1[nH]c2c(CNc3cncc(C(=O)OC)n3)cc(C)cc2c1C,Percent Effect,"30.3 µM, […]",-70.43%
CNc1nc(C)cc(NCc2cc(C)cc3c(C)c(C)[nH]c23)n1,Percent Effect,"30.3 µM, […]",35.88%
CNc1cc(C)nc(NCc2cc(C)cc3c(C)c(C)[nH]c23)n1,Percent Effect,"30.3 µM, […]",-40.33%
CCc1[nH]c2c(CNc3nc(C)cc(NC)n3)cc(C)cc2c1C,Percent Effect,"30.3 µM, […]",89.36%
CCc1[nH]c2c(CNc3cc(C)nc(NC)n3)cc(C)cc2c1C,Percent Effect,"30.3 µM, […]",71.01%
CCc1[nH]c2c(CNc3nccc(N)n3)cc(C)cc2c1C,Percent Effect,"30.3 µM, […]",21.52%
CC(C)c1ccc(S(=O)(=O)NC2CCN(CC(F)(F)F)C2)cc1 (centres undefined),Percent Effect,"30.3 µM, […]",20.88%
O=C(CC1CCCC1)N1CCCC1c1ccc(CN2CCOCC2)cn1 (centres undefined),Percent Effect,"30.3 µM, […]",7.793%
COc1ccccc1CN1C[C@@H](F)[C@@H](OCc2nc3ncccc3[nH]2)C1,Percent Effect,"30.3 µM, […]",33.82%
CCC(NC(=O)Cn1ccc(=O)n(C)c1=O)c1ccc(OC)cc1 (centres undefined),Percent Effect,"30.3 µM, […]",24.09%
CCc1ocnc1C(=O)Nc1ccc2ccn(CCN(C)C)c2c1,Percent Effect,"30.3 µM, […]",-1.774%
COCC1CC2(CCN(Cc3nccs3)CC2)CN1Cc1ccccn1.O=C(O)C(F)(F)F.O=C(O)C(F)(F)F.O=C(O)C(F)(F)F (centres undefined),Percent Effect,"30.3 µM, […]",50.9%
COCC(=O)N1CCC2(CC1)CC(COC)N(Cc1ccccn1)C2.O=C(O)C(F)(F)F (centres undefined),Percent Effect,"30.3 µM, […]",12.17%
COCC1CC2(CCN(Cc3ccccn3)CC2)CN1c1ncccn1.O=C(O)C(F)(F)F.O=C(O)C(F)(F)F.O=C(O)C(F)(F)F (centres undefined),Percent Effect,"30.3 µM, […]",-16.53%
O=C(O)C(F)(F)F.O=C1CC[C@H]2[C@H](CCN2C(=O)C2CCOCC2)N1Cc1ccncc1,Percent Effect,"30 µM, 30.03 µM",15.79%
CS(=O)(=O)c1ccc(CNC(=O)N2CCC(c3ccccc3)CC2)cc1,Percent Effect,"30 µM, 30.03 µM",-1.511%
Cc1cc(CN2C[C@@H]3CN(C(=O)c4cccn4C)CCO[C@@H]3C2)no1.O=C(O)C(F)(F)F,Percent Effect,"30.3 µM, […]",11.08%
Cn1cc(CN2C[C@@H]3CN(C(=O)c4cccn4C)CCO[C@@H]3C2)cn1,Percent Effect,"30.3 µM, […]",58.31%
Cn1cccc1C(=O)N1CCO[C@@H]2CN(Cc3ccco3)C[C@@H]2C1,Percent Effect,"30.3 µM, […]",19.73%
COCC1CN(CC2CC2)Cc2nn(CC3CC3)cc21.O=C(O)C(F)(F)F (centres undefined),Percent Effect,"30.3 µM, […]",8.658%
O=C1OCCN1CCOc1nc(-c2ccccc2Cl)no1,Percent Effect,"30 µM, 30.03 µM",4.618%
Cc1ccc(NC(=O)C(C)n2ccc(C(F)(F)F)n2)nc1 (centres undefined),Percent Effect,"30.3 µM, […]",38.05%
Cc1cnc(NC(=O)C(C)n2ccc(C(F)(F)F)n2)s1 (centres undefined),Percent Effect,"30.3 µM, […]",59.23%
CC(C(=O)Nc1ccc(Cl)cn1)n1ccc(C(F)(F)F)n1 (centres undefined),Percent Effect,"30.3 µM, […]",46.39%
Cc1cc(C(=O)N2CCCCC2C)ccc1NC(=O)N1CCOCC1 (centres undefined),Percent Effect,30 µM,22%
O=C(O)C(F)(F)F.c1cnc(N2Cc3nccn3CC(COc3cccnc3)C2)nc1 (centres undefined),Percent Effect,"30.3 µM, […]",5.012%
CN(C)c1ncc(-c2cncn2CCc2ccc3c(c2)OCCO3)cn1.Cl,Percent Effect,"30.3 µM, […]",20.21%
Cc1cccc(C2(C(=O)NCCCn3cccn3)CC2)c1,Percent Effect,"30 µM, 30.03 µM",17.4%
Cc1ccc(C)c(C(=O)N2CCOC(CCN(C)C)C2)c1 (centres undefined),Percent Effect,"30.3 µM, […]",10.51%
CCN(CC)CCCNCC1CCOC(C)(C)C1 (centres undefined),Percent Effect,"30.3 µM, […]",15.48%
COCCn1ccc2cc(C(=O)NC3CCOC(C)(C)C3)ccc21 (centres undefined),Percent Effect,"30.3 µM, […]",4.385%
Cc1ccc(C(C(=O)NCCN2CCC(CO)CC2)N(C)C)cc1 (centres undefined),Percent Effect,"30.3 µM, […]",25.71%
Cc1ccc(C(CCNCCN(C)C)C2CCOC(C)(C)C2)cc1.O=C(O)C(=O)O (centres undefined),Percent Effect,"30.3 µM, […]",99.98%
Cc1ccc(C(CCNCCCN(C)C)C2CCOC(C)(C)C2)cc1.O=C(O)C(=O)O (centres undefined),Percent Effect,"30.3 µM, […]",85.22%
CCc1noc(C(C)N2CCC(C)CC2)n1 (centres undefined),Percent Effect,30 µM,28.8%
Cn1nc(COc2cccnc2)c2c1CCN(c1cnccn1)C2.O=CO.O=CO,Percent Effect,"30 µM, 30.03 µM",-2.364%
CCCn1nc(C)c(C(=O)N(C)[C@@H]2CC[C@@H](OC)[C@@H]2O)c1C,Percent Effect,"30.3 µM, […]",19.04%
CC(C(=O)Nc1ccc(N2CCCC2)nc1)n1cccn1 (centres undefined),Percent Effect,30 µM,19.04%
Cc1noc(C)c1CCCNC(=O)C1CCN(C(C)C)CC1,Percent Effect,"30.3 µM, […]",24.48%
Cc1nc2cc(CNC(=O)C3CC(=O)N(C4CCCC4)C3)ccc2n1C (centres undefined),Percent Effect,"30.3 µM, […]",2.689%
CCN1CC(C(=O)NCc2ccc3c(c2)nc(C)n3C)CCC1=O (centres undefined),Percent Effect,"30.3 µM, […]",73.45%

# Reference: ChEMBL document CHEMBL3988442, “University of Dundee, Small-Polar-MMV Screening Library” (2021)
